Reference: PubChem BioAssay (EPA / NIEHS)
Results filed as inconclusive are left out. Calls of active or inactive are those of the source. How the source made its calls: active means hit-call score of the fitted dose curve at least 0.9, where 1 is the maximum; inconclusive means response in the unintended direction; inactive means score below 0.9.

What follows are compounds tested against human Phosphodiesterase 10 (PDE10), PDE10A (gene 10846) (UniProt Q9Y233) (assay: NVS_ENZ_hPDE10: NovaScreen (NVS) Enzymatic Assay for human Phosphodiesterase 10 (PDE10) (AID 2283195)).
Outline: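 Readout is fluorescence intensity following electrophoretic mobility-shift separation, 1 h after dosing of isolated PDE10A protein. Hits meeting a preset threshold at 25 uM went to concentration series (max 50 uM), analysed relative to DMSO.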

human Phosphodiesterase 10 (PDE10), PDE10A (gene 10846), sequence (Q9Y233 whole entry, looked up): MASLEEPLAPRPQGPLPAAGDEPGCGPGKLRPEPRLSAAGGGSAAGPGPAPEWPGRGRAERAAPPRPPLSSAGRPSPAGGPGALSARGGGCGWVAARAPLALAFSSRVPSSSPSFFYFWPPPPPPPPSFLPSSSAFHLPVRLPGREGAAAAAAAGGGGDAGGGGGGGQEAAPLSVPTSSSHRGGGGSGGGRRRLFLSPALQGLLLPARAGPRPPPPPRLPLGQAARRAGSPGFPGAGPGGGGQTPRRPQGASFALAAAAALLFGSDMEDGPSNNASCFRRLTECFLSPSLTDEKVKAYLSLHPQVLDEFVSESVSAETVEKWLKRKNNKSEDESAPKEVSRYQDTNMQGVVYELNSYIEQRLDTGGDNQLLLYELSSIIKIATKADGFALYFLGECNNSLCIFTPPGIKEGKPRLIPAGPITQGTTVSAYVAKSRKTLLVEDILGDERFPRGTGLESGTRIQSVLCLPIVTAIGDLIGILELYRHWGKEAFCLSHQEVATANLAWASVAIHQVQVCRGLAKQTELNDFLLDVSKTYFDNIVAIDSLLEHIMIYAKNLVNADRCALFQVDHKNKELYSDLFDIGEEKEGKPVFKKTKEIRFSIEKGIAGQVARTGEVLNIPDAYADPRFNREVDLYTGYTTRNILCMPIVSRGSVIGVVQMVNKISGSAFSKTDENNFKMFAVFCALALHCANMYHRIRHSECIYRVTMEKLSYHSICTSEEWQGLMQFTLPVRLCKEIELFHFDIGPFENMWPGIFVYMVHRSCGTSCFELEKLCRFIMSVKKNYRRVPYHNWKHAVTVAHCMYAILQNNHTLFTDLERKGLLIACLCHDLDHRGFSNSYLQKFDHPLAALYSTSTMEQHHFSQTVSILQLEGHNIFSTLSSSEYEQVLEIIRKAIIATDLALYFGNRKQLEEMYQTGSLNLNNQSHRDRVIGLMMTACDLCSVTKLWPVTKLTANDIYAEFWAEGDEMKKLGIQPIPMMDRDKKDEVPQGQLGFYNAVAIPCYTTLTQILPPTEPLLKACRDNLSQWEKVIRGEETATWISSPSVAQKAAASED

Row | SMILES | AC50 | outcome
1 | O=C(c1ccc(OCCN2CCCCC2)cc1)c1c(-c2ccc(O)cc2)sc2cc(O)ccc12 | 25 µM (active) | 
2 | Brc1cc(Br)cc(Br)c1 |  | inactive
3 | CC/C(=C(\c1ccccc1)c1ccc(OCCN(C)C)cc1)c1ccccc1 | 22.9 µM (active) | 
4 | N#CCCNCCC#N |  | inactive
5 | CCCCCCOC(C)=O |  | inactive
6 | CCOC(=O)CCCCCCCCC(=O)OCC |  | inactive
7 | COc1ccccc1NC(=O)CC(C)=O | 7.87 µM (active) | 
8 | CC(C)(C)c1cc(CCC(=O)OCCSCCOC(=O)CCc2cc(C(C)(C)C)c(O)c(C(C)(C)C)c2)cc(C(C)(C)C)c1O |  | inactive
9 | CC(O)COCC(C)O (centres undefined) |  | inactive
10 | OCCCO | 16.1 µM (active) | 
11 | S=c1[nH][nH]c(=S)s1 |  | inactive
12 | CCC(CC)CO |  | inactive
13 | CC1(C)[C@H](C=C(Cl)Cl)[C@H]1C(=O)OCc1cccc(Oc2ccccc2)c1 | 25 µM (active) | 
14 | CCO[Si](CCC#N)(OCC)OCC |  | inactive
